# Experimental data: PubChem BioAssay (NCATS)
# Inconclusive results are not listed. Active and inactive are the calls of the source. Calls come from the whole dose curve; as a rule, active = well fitted inhibition curve with a large enough effect; inconclusive = small, poorly fitted or top-dose-only effect; inactive = no such curve, though single readings can be large or run the other way.
# Molecular target: Papain (Carica papaya) (UniProt P00784)
# Experiment: Primary qHTS assay for inhibitors of the protease papain (AID 1645873);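 note: papain turnover of Z-FR-AMC read as the AMC fluorescence gain over 10 min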
# Details: papain Z-FR-AMC cleavage, AMC fluorescence; series mostly up to 49.8 µM; activity change, negative = inhibition: at the top concentration
# % is set by controls: 0 for no effect and ±100 for the full control effect; potency is the fitted concentration of half-maximal effect.
# Sequence of Papain (Carica papaya) (P00784 whole entry, looked up): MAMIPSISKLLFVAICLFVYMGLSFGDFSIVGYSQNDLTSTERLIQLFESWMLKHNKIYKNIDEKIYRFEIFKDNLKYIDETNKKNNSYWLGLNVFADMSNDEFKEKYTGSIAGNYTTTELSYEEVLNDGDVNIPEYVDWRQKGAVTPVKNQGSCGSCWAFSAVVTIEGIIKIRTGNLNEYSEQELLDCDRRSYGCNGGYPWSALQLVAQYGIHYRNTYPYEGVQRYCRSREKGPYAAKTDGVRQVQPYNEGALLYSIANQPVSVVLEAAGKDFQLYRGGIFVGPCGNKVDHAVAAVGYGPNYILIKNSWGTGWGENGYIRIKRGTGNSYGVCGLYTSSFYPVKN
SMILES,"activity change, negative = inhibition",Potency
CCCN(CCc1ccccc1)C1CCc2c(O)cccc2C1 (stereo unspecified),-1.35% (inactive),–
CN1CC(O)C(O)C(O)C1CO (stereo unspecified),-4.23% (inactive),–
CCCCCCC(=O)OC1CC(C)(C)NC(C)(C)C1,4.59% (inactive),–
O=C(O)c1ccccc1Nc1ccccc1,-5.67% (inactive),–
O=C(O)C1=CCCN(CCON=C(c2ccccc2)c2ccccc2)C1,0.09% (inactive),–
CN[C@H](CC(=O)O)C(=O)O,3.15% (inactive),–
C[C@H](O)C(=O)C1=Nc2c(nc(N)[nH]c2=O)NC1,–,28.2 µM (active)
Nc1ccc(CCNc2ncnc3c2ncn3C2OC(CO)C(O)C2O)cc1 (stereo unspecified),-2.79% (inactive),–
Nc1nc2ccc(Cl)cc2c2nc(-c3ccco3)nn12,–,22.4 µM (active)
CC(C)(C)c1cc(/C=C(\C#N)C(N)=S)cc(C(C)(C)C)c1O,46% (inactive),–
CCCCCCCCCCCCCCCCCCOC[C@H](COP(=O)([O-])OCC[N+](C)(C)C)OC,-3.33% (inactive),–
Cc1cc(Cn2cnc3c2C[C@@H](C(=O)O)N(C(=O)C(c2ccccc2)c2ccccc2)C3)ccc1N,-0.63% (inactive),–
N[C@@H](CCC(=O)N[C@H](CSN=O)C(=O)NCC(=O)O)C(=O)O,-9.99% (inactive),–
O=C(O)c1cccnc1C(=O)O,-3.15% (inactive),–
O=[N+]([O-])c1cccc2c(Br)[nH]nc12,7.29% (inactive),–
NCCNS(=O)(=O)c1cccc2c(Cl)cccc12,-4.05% (inactive),–
N#C/C(=C\c1ccc(O)c(O)c1)C(=O)NCCCNC(=O)/C(C#N)=C/c1ccc(O)c(O)c1,–,22.4 µM (active)
CCCCCCCCCCCCCCSCC(=O)O,-6.75% (inactive),–
CN1CCC2(CCN3CCc4c(oc5ccccc45)C3C2)N(C)C1=O (stereo unspecified),-3.15% (inactive),–
NC(N)=NC(N)=Nc1cccc(Cl)c1,1.17% (inactive),–
Cc1cc2c(cc1Cl)N(C(=O)Nc1ccnc3ccccc13)CC2,-4.95% (inactive),–
CCCCCCCCCCC/C=C\C(C)(C)/C=C\CCCC(=O)O,-2.61% (inactive),–
NC(=O)c1cc[n+](CC2=C(C(=O)O)N3C(=O)[C@@H](NC(=O)[C@@H](c4ccccc4)S(=O)(=O)[O-])[C@H]3SC2)cc1,3.51% (inactive),–
O=c1ccc2c(OCCCCc3ccccc3)c3ccoc3cc2o1,-16.1% (inactive),–
CC(N)(C(=O)O)c1ccc(C(=O)O)cc1 (stereo unspecified),4.23% (inactive),–
CCCCCC[C@@H]([C@@H](C)O)n1cnc2c(N)ncnc21,31.5% (inactive),–
